# Laboratory results: PubChem BioAssay AID1851 (National Center for Advancing Translational Sciences (NCATS), 2009)
# Hit rate of the full screen: of about 16,000 compounds, about 5,100 (32%) were called active. About 25% were inconclusive and are not listed. Calls come from the whole dose curve; as a rule, active = well fitted curve in the direction sought with a large enough effect; inconclusive = small, poorly fitted or top-dose-only effect, or effect the other way; inactive = no such curve, though single readings can be large or run the other way. The list shows a part of the results.
# Target: Cytochrome P450 3A4 (Homo sapiens) (UniProt P08684)
# Sequence (P08684 whole entry, looked up): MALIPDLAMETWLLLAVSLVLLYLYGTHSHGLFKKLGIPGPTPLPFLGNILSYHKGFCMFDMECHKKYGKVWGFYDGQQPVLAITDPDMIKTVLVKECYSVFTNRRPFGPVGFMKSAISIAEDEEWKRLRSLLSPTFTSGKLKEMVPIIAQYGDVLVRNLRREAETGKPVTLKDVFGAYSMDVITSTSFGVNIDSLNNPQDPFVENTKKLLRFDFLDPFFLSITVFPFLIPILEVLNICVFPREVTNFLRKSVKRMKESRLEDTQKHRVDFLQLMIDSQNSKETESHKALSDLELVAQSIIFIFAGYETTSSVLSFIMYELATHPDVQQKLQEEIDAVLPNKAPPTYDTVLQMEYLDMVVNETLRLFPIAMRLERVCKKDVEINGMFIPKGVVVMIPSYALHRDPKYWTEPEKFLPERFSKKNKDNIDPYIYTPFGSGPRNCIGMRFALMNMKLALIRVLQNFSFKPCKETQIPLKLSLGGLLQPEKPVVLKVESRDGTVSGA
# Test: Cytochrome panel assay with activity outcomes
# Details: recombinant CYP, pro-luciferin dealkylation, luminescence, p450-cyp3a4; series mostly up to 57.1 µM
# % is set by controls: 0 for no effect and ±100 for the full control effect.
SMILES,AC50,"activity, negative = inhibition"
COc1cccc(NC(=O)COC(=O)c2c3c(nc4ccccc24)CCC(C)C3)c1 (centres undefined),3.55 µM (active),
Cc1c(NC(=O)CN2C(=O)C3C4C=CC(C4)C3C2=O)c(=O)n(-c2ccccc2)n1C (centres undefined),22.4 µM (active),
CC(C)CNS(=O)(=O)c1cc(C(=O)N2CC(C)OC(C)C2)c(Cl)cc1Cl (centres undefined),3.16 µM (active),
O=C(CC(NS(=O)(=O)c1ccc(Cl)cc1)c1ccco1)NCc1ccco1 (centres undefined),14.1 µM (active),
CCOC(=O)c1ccc(S(=O)(=O)N2CCN(C)CC2)cc1,inactive,
Oc1ccc(Cc2nccc3cc(O)c(O)cc23)cc1O,,-11.6% [at 11.4 µM] (inactive)
COc1cc(/C=C2/C(=N)N3C=CSC3=NC2=O)ccc1OCCCOc1c(C)cccc1C,20 µM (active),
COc1cccc2c1[C@@H]1CN(CCCCn3c(=O)[nH]c4c(sc5ncc(-c6ccccc6)nc54)c3=O)C[C@H]1CO2,15.8 µM (active),
COc1cc(OC)cc(C(=O)NCC(=O)OC2CCOC2=O)c1 (centres undefined),25.1 µM (active),
COc1ccc(-c2[nH]c(-c3ccc(C(=O)O)cc3)nc2-c2ccccc2)cc1,inactive,
O=S(=O)(N/N=C\c1cccn1-c1ccccc1)c1ccc2ccccc2c1,7.08 µM (active),
CCC(C)NS(=O)(=O)c1ccc(OCC(=O)NCC2CCCO2)cc1 (centres undefined),inactive,
Cc1ccc(C(=O)N2CCN(c3cc(=O)[nH]nc3-c3ccccc3)CC2)cc1,inactive,
CN(C)Cc1ccccc1-c1nccc(NCc2cccs2)n1,inactive,
Cc1ccc(S(=O)(=O)Nc2nc(C)c(NC(=O)Nc3ccc(Cl)cc3Cl)s2)cc1,15.8 µM (active),
CC(=O)Nc1ccc(S(=O)(=O)NC(CC(=O)NCCC2=CCCCC2)C(C)C)cc1 (centres undefined),15.8 µM (active),
COc1ccc(NC(=O)N2CCCC3(CCN(C(=O)c4ccc(OC)cc4)CC3)C2)cc1,12.6 µM (active),
Cc1ccc(C(=O)Nc2ccccc2Oc2ccccc2)cc1[N+](=O)[O-],inactive,
COc1ccc(C(=O)Nc2ccc(OCC(F)(F)C(F)F)c(C(F)(F)F)c2)cc1OC,inactive,
COc1cnc(SCc2ccc(Cl)cc2)nc1Cl,inactive,
Cc1ccccc1NS(=O)(=O)c1cc(C(=O)Nc2cccc(N(C)S(C)(=O)=O)c2)ccc1C,1 µM (active),
CC(C)(C)c1ccc(CN(Cc2ccco2)Cc2nnnn2C2CCCC2)cc1,1.41 µM (active),
C[C@H](NCCc1ccc(O)cc1)[C@@H](O)c1ccc(O)cc1,inactive,
COc1ccc(/C=C(/NC(C)=O)C(=O)O)cc1,,4.62% [at 2.29 µM] (inactive)

SMILES,AC50,"activity, negative = inhibition"
Cc1ccc(C(C)C)n1C(=O)OC(C)(C)C,,-18.1% [at 11.4 µM] (inactive)
Cn1c(CN2CCCCC2)nc2cc(NC(=O)c3ccc(Cl)cc3)ccc21,15.8 µM (active),
CCSc1nnc(NC(=O)C(C(F)(F)F)C(F)(F)F)s1,inactive,
COc1ccc2[nH]cc(CCNc3ccnc(-c4ccoc4)n3)c2c1,3.16 µM (active),
Cc1scc2c1N(C(=O)CN1CCN(C)CC1)c1ccccc1NC2=O,,-13.5% [at 25.6 µM] (inactive)
CN(C)Cc1ccccc1-c1cncnc1NC1CC1,12.6 µM (active),
Cn1c(C(=O)N2COCC2(C)C)cc2c(=O)n3ccccc3nc21,inactive,
C[C@]1(OC(=O)/C=C\c2ccccc2)C[C@@H](O)[C@@]2(O)C=CO[C@@H](O[C@H]3O[C@@H](CO)[C@@H](O)[C@@H](O)[C@@H]3O)[C@H]21,,9.79% [at 25.6 µM] (inactive)
O=C(CC1C(=O)N(c2ccc(Cl)cc2)C(=S)N1CCc1ccncc1)Nc1ccc(F)cc1 (centres undefined),1.26 µM (active),
COc1ccc2nc3oc(C(=O)NCc4cccs4)cc3cc2c1,inactive,
COc1cccc(N=c2oc3c(C)ncc(CO)c3cc2C(N)=O)c1,17.8 µM (active),
Nc1ncnc2c([C@@H]3O[C@@H](CO)[C@H](O)[C@@H]3O)nsc12,,-0.156% [at 11.4 µM] (inactive)
COC(=O)[C@@]1(Cc2ccc(F)cc2)[C@H]2c3cc(C(=O)N(C)C)n(Cc4ccc(C(F)(F)F)nc4)c3C[C@H]2CN1C(=O)c1ccccc1,1.26 µM (active),
COc1ccc(C(=O)NNC(=O)CSc2nnc(COc3ccc4ccccc4c3)n2C)cc1,0.501 µM (active),
CC(=O)OC[C@@H]1O[C@H](CCO/N=C(\C)CCC(=O)OC[C@@H]2O[C@H](C#Cc3ccccc3)C=C[C@@H]2Oc2ccc(C)cc2)C=C[C@@H]1OC(C)=O,3.16 µM (active),
Cc1sc2ncnc(OCC(=O)NC(C)C)c2c1C,,0.697% [at 11.4 µM] (inactive)
CC(=O)Nc1c(I)c(C(=O)N[C@H]2[C@@H](O)[C@H](O)[C@H](CO)O[C@@H]2O)c(I)c(N(C)C(C)=O)c1I,,-2.58% [at 25.6 µM] (inactive)
Cc1cccc(CNc2ccnc(-c3ccoc3)n2)c1,1 µM (active),
c1ccc(-c2nnc(SCCC3OCCCO3)o2)cc1,inactive,
NCCSc1nc(-c2ccccc2)c(-c2ccccc2)o1,,-23.1% [at 11.4 µM] (inactive)
Cn1c(=O)c(-c2cccc(Cl)c2)nc2cncnc21,inactive,
CCOC(=O)N1CCN(c2c(-c3ccccc3)c3cc(Cl)ccc3[nH]c2=O)CC1,inactive,
N#Cc1cccc(NC(=O)N2CC[C@@]3(CCCN(S(=O)(=O)c4ccccc4)C3)C2)c1,3.16 µM (active),
C=CCNC(=O)c1ccc(Cn2c(=S)[nH]c3cc4c(cc3c2=O)OCO4)cc1,7.94 µM (active),

SMILES,AC50,"activity, negative = inhibition"
CC(C)(C)OC(=O)[C@H]([C@@H]1N[C@@H](C(=O)O)C(C)(C)S1)N1C(=O)c2ccccc2C1=O,,-8.52% [at 11.4 µM] (inactive)
COc1ccc(CCn2c(=N)c(C(=O)NCc3ccco3)cc3c(=O)n4ccccc4nc32)cc1,14.1 µM (active),
O=C(N[C@@H](c1ccccc1)[C@@H]1C[C@H]1C(=O)O)OCc1ccccc1,inactive,
CC1(C)CC(=O)C2=C(C1)N(Cc1cccnc1)C(=O)C2(NC(=O)c1cccnc1)C(F)(F)F (centres undefined),12.6 µM (active),
Cc1c(NC(=O)C(C)N2C(=O)c3ccccc3C2=O)c(=O)n(-c2ccccc2)n1C (centres undefined),inactive,
CN(C)c1ccc(NC(=O)CSc2nc(N)c(C(=O)Nc3ccc(N(C)C)cc3)s2)cc1,4.47 µM (active),
CC(C)(C)N1C(=O)[C@H]2[C@H]3[C@H](O)[C@H](O)C/C(=N/OC[C@@H](O)COCc4ccco4)[C@@H]3CC[C@@H]2C1=O,5.01 µM (active),
COc1ccccc1-c1cncnc1-n1ccnc1,0.251 µM (active),
Cc1ccc(OCCCn2c(=O)sc3ccccc32)cc1,17.8 µM (active),
Cc1noc(C)c1-c1nc(Nc2ccccc2)c2ccccc2n1,6.31 µM (active),
Cc1nc2cnc(N3CCN(C)CC3)nc2n(C)c1=O,inactive,
CC(C)c1nnc(-c2ccc(Cl)cc2)c(N(C)C)n1,,-7.47% [at 2.29 µM] (inactive)
CCOC(=O)N/N=C(/C)c1ccc([N+](=O)[O-])o1,,-3.74% [at 2.29 µM] (inactive)
CC(=O)Nc1ccc(S(=O)(=O)NCCc2ccc(F)cc2)cc1,,-13.3% [at 2.29 µM] (inactive)
COc1cc(C=O)ccc1OCCOCCOc1ccccc1Cl,,-2.53% [at 2.29 µM] (inactive)
CC(=O)Nc1ccc(NC2=Nc3ccccc3N3C2=Nc2c(c(C)nn2-c2ccccc2)C3c2ccccc2)cc1 (centres undefined),inactive,
C#CCCCO/N=C1/C[C@@H](O)[C@@H](O)[C@@H]2[C@@H]3C(=O)N(CC)C(=O)[C@H]3CC[C@H]12,,-27.7% [at 11.4 µM] (inactive)
CCOc1ccccc1Nc1nc(-c2sc(NC(=O)c3ccccc3)nc2C)cs1,7.94 µM (active),
COc1ccc(OC)c2[nH]c(=O)c(CCNC(=O)COc3ccccc3)cc12,10 µM (active),
Cc1ccc(NC(=O)NNS(=O)(=O)c2ccc(Br)cc2)cc1,inactive,
CCN1C(=O)C=CC1=O,inactive,
O=c1ccc(Oc2nc(N3CCOCC3)nc(N3CCOCC3)n2)n[nH]1,inactive,
CN(C)CCN(c1ccccn1)c1ccccn1,,-13.9% [at 11.4 µM] (inactive)
O=C(CCC(=O)Nc1ccccc1)NNC(=O)c1cccs1,,9.11% [at 2.29 µM] (inactive)

SMILES,AC50,"activity, negative = inhibition"
Cc1ccc(/S(C)=N/S(=O)(=O)c2ccc(C)cc2)cc1 (centres undefined),,-0.155% [at 2.29 µM] (inactive)
COc1ccc(-c2cnnc(CCCn3ccnc3-c3ccccc3)n2)cc1,6.31 µM (active),
FC(F)(F)c1ccccc1-c1nccc(N2CCNCC2)n1,inactive,
Cc1occc1C(=O)NNC(=O)Cc1ccccc1,inactive,
CNc1nc(-c2ccoc2)nc2ccccc12,15.8 µM (active),
CC1CCCN(CCCNC(=O)C2CC(=O)N(c3ccc(F)c(Cl)c3)C2)C1 (centres undefined),inactive,
CC(C)(C)NC(=O)Cn1cnc([N+](=O)[O-])n1,inactive,
COc1ccc(/C=N/NC(=O)c2ccn[nH]2)cc1COc1ccc(F)cc1,,-10.3% [at 2.29 µM] (inactive)
Cc1cccc(N2CCN(c3ccc(NC(=O)/C=C(/C(=O)O)c4ccccc4)cc3)CC2)c1,,0.321% [at 2.29 µM] (inactive)
COc1ccc(C(=O)NNC(=S)NC(=O)c2ccco2)cc1,,9.96% [at 2.29 µM] (inactive)
O=C(NCCc1c[nH]c2ccccc12)[C@@H]1C[C@H]1[C@@H](NP(=O)(c1ccccc1)c1ccccc1)c1ccccc1,1.26 µM (active),
CCC(C)(C)NC(=O)c1ccc2c(c1)N(CC(=O)OC)C(=O)C(C)(C)O2,inactive,
CCOC(=O)c1ccc(NC(=O)COc2ccccc2OC)cc1,31.6 µM (active),
N=C(N)N1CCc2ccccc2C1,,-3.56% [at 25.6 µM] (inactive)
COc1cccc(Nc2ncc3nc(-c4cc(F)cc(F)c4)c(=O)n(CCC#N)c3n2)c1,10 µM (active),
O=C(CN1CCN(C2CCCCC2)CC1)NCCC1=CCCCC1,inactive,
OCCCNc1ncnc2[nH]ncc12,,-20.7% [at 11.4 µM] (inactive)
CC(=O)OC[C@@H]1O[C@H](C/C=N\O[C@@H](C)c2cn([C@H]3COC[C@H]3O)nn2)C=C[C@@H]1OC(C)=O,,-11.8% [at 11.4 µM] (inactive)
COc1ccc(C2=Nc3cccc4cccc(c34)N2)cc1,inactive,
CCCCCNCc1cccc(Br)c1,inactive,
COc1ccc([N+](=O)[O-])cc1NC(=S)NC(NC(=O)Cc1ccc(OC)c(OC)c1)C(Cl)(Cl)Cl (centres undefined),1.58 µM (active),
COc1ccccc1CNc1ncncc1-c1ccc(C(=O)N(C)C)cc1,2.51 µM (active),
